Measurements from PubChem BioAssay AID1347041 (National Center for Advancing Translational Sciences (NCATS), 2019).
Values joined by “and” are separate entries in the source; they are usually repeats but may differ in a detail not shown here. Equal values may be shown once. In all, about 480,000 compounds went through this assay and about 740 (0.15%) were called active. No stated cut-off is given here; in the data, active means activity change below about -30%; inconclusive means mostly about -25% to -30%; inactive means weaker than that. For the sample, actives were picked, then their nearest neighbours and some compounds at random. More than one record can exist for a structure, and the calls need not agree.

target: L-lactate dehydrogenase A chain (Homo sapiens) (UniProt P00338); assay: qHTS assay for inhibitors of human lactate dehydrogenase; settings: purified LDHA, NADH/diaphorase-resazurin fluorescence; stronger effect = lower value;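 further: values are at about 110 or 230 µM; plate controls were DMSO wells for no effect and wells without enzyme for full effect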
Method in brief: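 Remaining NADH was detected by diaphorase (0.133 mg/mL) converting 37 µM resazurin to fluorescent resorufin, read at 0 and 20 minutes. The preceding 5-minute room-temperature reaction used 2 nM LDHA, 0.2 mM sodium pyruvate and 0.06 mM NADH at pH 7.4.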

Row | SMILES | activity change
1 | O=C1CCCC2=C1C(c1cccnc1)CC(=O)N2c1ccccc1C(F)(F)F (stereo unspecified) | 0.301% (inactive)
2 | CC(Sc1nc2cc(S(=O)(=O)N3CCCCC3)ccc2o1)C(=O)Nc1cccc(Cl)c1 (stereo unspecified) | 6.97% (inactive)
3 | CC1=C/C(=N\NC(N)=S)C(C)C1 (stereo unspecified) | 1.95% (inactive)
4 | Cc1cc(OC(=O)c2c(Cl)cccc2Cl)nc(C)n1 | -6.35% (inactive)
5 | COc1ccccc1CCNC(=O)CSc1ccc(-c2ccccn2)nn1 | 8.88% (inactive)
6 | C/C(=N\NC(=O)c1ccc(C(C)(C)C)cc1)C(C)C | 11.2% (inactive)
7 | NC(=O)c1ccc(NC(=O)CCc2ncc(-c3c(F)cccc3F)o2)cc1 | -1.68% (inactive)
8 | O=S(=O)(c1ccc2c(c1)OCCO2)c1nc(-c2cccc(Cl)c2)oc1N1CCOCC1 | -9.35% (inactive)
9 | Cc1cc2oc(=O)cc(CN3CCCCCCC3)c2cc1C | 3.97% (inactive)
10 | Cc1ccccc1CC(=O)Nc1ccc(N2CCOCC2)c(Cl)c1 | -4.8% (inactive)
11 | CC(C)CC(=O)Nc1ccc(N2CCCC2)cc1 | 39.8% (inactive)
12 | COc1ccc(-c2nn3c(-c4ccc(OC)cc4)nnc3c3ccccc23)cc1 | -7.99% (inactive)
13 | Cc1oc(-c2ccccc2)nc1CC(=O)N(C)CC(=O)Nc1cccc2ccccc12 | -30.2% (active)
14 | CC(=O)NC(Cc1c[nH]c2ccccc12)C(=O)N1CCC1 (stereo unspecified) | -6.31% (inactive)
15 | CC(=O)Nc1cccc(NC(=O)c2cnn(-c3ccccc3F)c2C(F)(F)F)c1C | 9.39% (inactive)
16 | COc1ccc(OC)c(C2C(C#N)=C(N)Oc3cc(O)ccc32)c1 (stereo unspecified) | 6.17% (inactive)
17 | Cc1cc(Nc2ccccc2)n2nc(Cc3ccc(Cl)cc3)nc2n1 | -32.3% (active)
18 | Cc1ccc(NC(=O)C(Sc2nnnn2C2CCCC2)c2ccccc2)cc1 (stereo unspecified) | 11.6% (inactive)
19 | CCN(CC)CCNC(=O)c1ccc2nc(C)c(C)nc2c1 | 1.31% (inactive)
20 | NS(=O)(=O)c1ccc(N2C(=O)C3C4CC(C(Br)C4Br)C3C2=O)cc1 (stereo unspecified) | -58.8% (active)
21 | Cc1c(C(=O)C(=O)NC(C)c2ccccc2)c2ccccc2n1C (stereo unspecified) | -3.86% (inactive)
22 | COC(=O)c1cc(NCC(=O)N2CCNC2=O)ccc1Cl | -2.4% (inactive)
23 | Cc1nc2cc(NC(=O)COc3ccccc3C(C)(C)C)ccc2o1 | 3.35% (inactive)
24 | Cc1ccc(-c2nnn(Cc3csc(-c4ccccc4Cl)n3)n2)cc1 | -3.25% (inactive)

Row | SMILES | activity change
25 | CC(NC(=O)c1cc(Cl)sc1Cl)C12CC3CC(CC(C3)C1)C2 (stereo unspecified) | 1.53% (inactive)
26 | CC1=C(C(=O)Nc2cccc(C)c2C)C(c2ccc(C)cc2)NC(=O)N1 (stereo unspecified) | -9.14% (inactive)
27 | Cc1[nH]n(-c2nc(-c3ccccc3)cs2)c(=O)c1CC(=O)Nc1cccc(Cl)c1 | -4.25% (inactive)
28 | CCN(CC(=O)NCc1cccs1)C(=O)c1cccc(S(=O)(=O)N(C)c2ccc(C)cc2)c1 | 2.57% (inactive)
29 | Cc1cc2nc(/C(C#N)=C/c3ccccc3)[nH]c2cc1C | 9.89% (inactive)
30 | COc1ccc(CNS(=O)(=O)c2ccc(-c3ccc(=O)[nH]n3)s2)cc1 | -1.99% (inactive)
31 | CC(C)(C)C(=O)N1CCC(C(=O)N2CCC(c3nc4ccccc4o3)CC2)CC1 | 0.769% (inactive)
32 | O=C(NCc1ccco1)NNc1nc2c(-c3ccccc3)nnn2c2ccccc12 | 0.688% (inactive)
33 | CC(=O)Nc1cccc(NC(=O)c2nc(-c3ccccc3)oc2C)c1 | -3.27% (inactive)
34 | Cc1cc(Nc2cccc(Cl)c2)n2nc(Cc3ccccc3)nc2n1 | -15% (inactive)
35 | O=C(CN1CCN(CC(=O)c2c[nH]c3ccccc23)CC1)NC1CC1 | 0.902% (inactive)
36 | FC(F)(F)c1ccc(Cl)c(N/N=C/c2c(Cl)cccc2Cl)c1 | -0.292% (inactive)
37 | O=S(=O)(Cc1nnnn1-c1ccc(Br)cc1)c1ccc(F)cc1 | -2.83% (inactive)
38 | COc1ccccc1OCCCCCCN1CCN(C)CC1 | -2.1% (inactive)
39 | O=C(O)CCC(=O)O | 0.526% (inactive)
40 | CCCCCCCCCOc1ccc(C(=O)c2ccccc2)cc1 | 2.28% (inactive)
41 | O=C(CCc1ncc(-c2ccccc2F)o1)NCc1ccc2c(c1)OCO2 | 9.36% (inactive)
42 | CCN(CC)S(=O)(=O)c1ccc(C)c(NS(=O)(=O)c2cccc(C#N)c2)c1 | -34.7% (active)
43 | O=C(CSc1ccccc1F)c1ccc2c(c1)-c1ccccc1C2 | 10.6% (inactive)
44 | CC1CCC(C(C)C)C(NC(=O)c2ccccc2)C1 (stereo unspecified) | 0.148% (inactive)
45 | CCN(CC(=O)N(C)C)Cc1ccc(F)c2cccnc12 | 0.454% (inactive)
46 | Cc1ccc(C)c(-n2c3c(cc(C#N)c2=O)C(=O)CC(c2ccccc2)C3)c1 (stereo unspecified) | -0.429% (inactive)
47 | N=C(N)CCl | 0.754% (inactive)
48 | CCOC(=O)/C=C/c1cc(C(=O)OCC)c(/C=C/C(=O)OCC)cc1C(=O)OCC | -12.2% (inactive)

Row | SMILES | activity change
49 | CCc1nc(C#N)c(NCC(c2cccs2)N2CCOCC2)o1 (stereo unspecified) | 4.58% (inactive)
50 | Cc1cc(C)n2ncc(-c3noc(C(=O)NC4CCCC4)n3)c2n1 | -0.0013% (inactive)
51 | COc1ccc(Br)cc1/C=C1\Cc2ccccc2C1=O | 0.293% (inactive)
52 | CCC(CC)(Cc1nc2ccccc2s1)C(=O)Nc1ccc(N2CCOCC2)cc1 | 5.36% (inactive)
53 | O=c1[nH]c(=O)n(Cc2ccco2)c2c1C(C(F)(F)F)(C(F)(F)F)N=C(c1ccco1)N2 | -12.6% (inactive)
54 | Cn1c(/C(C#N)=C2/CCCCCN2)nc2ccccc21 | 1.28% (inactive)
55 | Cc1ccc(NC(=O)C2=Cc3sc4c(c3CS2)CCCC4)c(C)c1 | 4.96% (inactive)
56 | Cc1cc(C)cc(Nc2nc3ccccc3nc2NS(=O)(=O)c2ccccc2)c1 | -9.61% (inactive)
57 | Cc1ccc(S(=O)(=O)N2CCN(C(=O)Cc3sc(C)nc3-c3ccc(F)cc3)CC2)c(C)c1 | 1.74% (inactive) and -33% (active)
58 | CC(=O)c1c(C)[nH]c(C)c1C | -0.832% (inactive)
59 | COc1ccc(Nc2ccccc2)cc1 | 15% (inactive)
60 | O=C(N/N=C/c1ccccc1Cl)c1ccc(Cl)s1 | 5.95% (inactive)
61 | Cc1ccccc1NC(=O)Cc1nnc(SCC(=O)c2ccc(C#N)cc2)n1C | 2.1% (inactive)
62 | COCCN1C(=O)C(=O)/C(=C(/O)c2ccc3c(c2)OCCO3)C1c1cccc(O)c1 (stereo unspecified) | 9.53% (inactive)
63 | CCCn1nc(C(=O)N(C)Cc2ccc(OCC)cc2)c2ccccc2c1=O | -4.2% (inactive)
64 | CC1(C)CC(N2CCN(C(c3ccccc3)c3ccccc3)CC2)=CC(=[N+]2CCCCC2)C1 | -64.6% (active)
65 | O=C(NC1CCCC1)c1nc(-c2cccc3[nH]ccc23)no1 | -3.9% (inactive)
66 | O=C(c1ccc[nH]1)c1cc2cc(Br)ccc2o1 | -2.8% (inactive)
67 | Cc1ccc(NC(=O)CN(C)C(=O)c2nc(-c3ccccc3)oc2C)cc1 | -4.78% (inactive)
68 | Cc1nc(-c2ccc(F)cc2)c(CC(=O)N2CCN(S(=O)(=O)c3ccc(F)cc3)CC2)s1 | 7.31% (inactive) and -4.86% (inactive)
69 | Cc1n[nH]c(=O)nc1N/N=C/c1cccs1 | 10.4% (inactive)
70 | O=[N+]([O-])c1cc(S(=O)(=O)Nc2ccccc2NS(=O)(=O)c2cccs2)ccc1Cl | 13.9% (inactive)
71 | COc1ccc(NC(=O)c2cnn3c2NC(C(=O)O)=CC3c2ccc(F)cc2)cc1 (stereo unspecified) | 18.2% (inactive)
